Structures are written as SMILES. Records with an inconclusive call do not appear. Entries that show only a call come without a potency. The source made the active and inactive calls. The call rests on the fitted dose curve; in most records, active means well fitted activation curve with a large enough effect; inconclusive means small, poorly fitted or top-dose-only effect; inactive means flat fitted curve, though single readings scatter.

Here are results for 38 molecules from PubChem BioAssay AID720519 (National Center for Advancing Translational Sciences (NCATS), 2013).
Potency means the concentration at half of the fitted maximal effect.

This test can be described thus: qHTS for Inhibitors of Cell Surface uPA Generation: Confirmatory Assay for Cherry-picked Compounds. The settings on record: cell surface uPA activity generation, qHTS confirmation; series mostly up to 115 µM. In a few lines: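 RAW 264.7 cells at 4000/well, incubated overnight, then treated with compounds. After 24 h at 37 C, viability was read by ATPlite luminescence. An increase in signal indicates blocked uPA-dependent LF entry.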
A general note: In qHTS, concentration-response curves come from the screen itself.
Take `Cc1cnc(CNC(=O)C2CCC(=O)N(CCc3cccc(F)c3)C2)[nH]1` (stereo not drawn): the Potency result is “inactive”.
`Cc1nc(NC(=O)COC(=O)CCc2ccccc2)c(Cl)cc1Cl`: the Potency result is “inactive”.
Regarding `Cc1cccc(C(=O)Nc2cc(=O)n(C)c(=O)n2C)c1`, the Potency entry was “inactive”.
For the molecule `COc1cc(CCC(=O)OCC(=O)Nc2ccc(C)cc2Br)cc(OC)c1OC`, the Potency result is “inactive”.
Next, `CC1CCC(NC(=O)c2nn(C)c3c2CS(=O)(=O)c2ccccc2-3)CC1` (stereo not drawn): “inactive”.
For `COc1ccc(C(=O)NC(C)c2cnn(-c3ccccn3)c2C)o1` (stereo not drawn) the value was “inactive”; for `CC(C)(O)C#Cc1ccc(C(=O)N2CCCC(CCC(=O)NCc3ccccc3F)C2)cc1` (stereo not drawn), “inactive”.
In the case of `Cc1ccc2c(c1)N(CC(=O)NCCCc1ccccc1)C(=O)c1cccnc1O2`, the Potency entry is “inactive”.
Consider `CC1(C)Oc2ccc3ccc(=O)oc3c2[C@@H](O)[C@H]1O`, for which the Potency result was “inactive”.
For `COc1ccc([C@@H]2[C@@H]3C(=O)N(C(C)(C)C)C(=O)[C@@H]3[C@]3(C)C(=O)N(c4cccc(Cl)c4)C(=O)N23)cc1` the value was “inactive”.
Next, `Cc1oc2c(Cl)c(Cl)c(O)c(CN(C)C)c2c1C(=O)c1ccc(Cl)cc1`: “inactive”; `Cn1cnc([N+](=O)[O-])c1Sc1ccc(Br)cc1`: “inactive”.
On to `COc1ccc(CC(=O)NNS(=O)(=O)c2ccccc2[N+](=O)[O-])cc1OC`, for which the Potency entry is “inactive”.
Next, `CCOC(=O)C1=CC[C@@H](c2cc3ccc(OC)cc3n2C)N(S(=O)(=O)c2ccc(C)cc2)[C@H]1C(=O)OCC`: “inactive”; `Cc1ccc(S(=O)(=O)N(C)c2ccc(OC(=O)c3ccc(=O)[nH]c3)cc2)cc1`: “inactive”.
Next, `CCCn1nnc(NC(=S)NC(=O)c2ccccc2OC)n1`: “inactive”; `COCCn1c(SCC(=O)Nc2ccc(F)cc2)nc2ccccc2c1=O`: “inactive”.
As to `CC1Cc2nc(SCC(=O)N3CCCC3)n(C)c(=O)c2S1` (stereo not drawn), the Potency entry was “inactive”.
On to `CC(C)CCN1C(=O)c2ccc(-c3nc4ccccc4c(=O)o3)cc2C1=O`, for which the Potency result was “inactive”.
Turning to `CCCN1CCN(CC(=O)Nc2nncs2)CC1`, the Potency result is “inactive”.
With `O=C(O)CCCC(=O)NCCCCc1ccccc1`, the Potency entry is “inactive”.
For the molecule `COc1cc(/C=C(/C#N)C(=O)Nc2ccccc2)ccc1OCc1ccc(C(=O)O)cc1`, the Potency result was “inactive”.
Next, `Cc1cc(OC(C)C(=O)NCc2ccccn2)c2c(C)cc(=O)oc2c1` (stereo not drawn): “inactive”; `CN(c1ccccc1)S(=O)(=O)c1ccc(C(=O)Nc2nnc(C3CC3)o2)cc1`: “inactive”; `C=CS(=O)(=O)c1ccc(Oc2ccc(S(=O)(=O)C=C)cc2)cc1`: 58.5 µM (active).
Turning to `C=CCN1C=C2C(=O)C(C)(OC(=O)c3cnc4ccccc4n3)C(=O)C=C2C=C1/C=C/COC` (stereo not drawn), the Potency result was “inactive”.
For `COc1ccc(C(=O)NNC(=O)Cc2ccc(Cl)cc2)cc1` the value was “inactive”; for `CC(=O)COc1ccc2c(-c3cccc([N+](=O)[O-])c3)cc(=O)oc2c1`, “inactive”; for `Cc1ccc(NS(=O)(=O)c2c(C)nc3sccn3c2=O)c(C)c1`, “inactive”.
For `NC(=O)c1ccc(NC(=O)CN2CCN(S(=O)(=O)c3ccc4ccccc4c3)CC2)cc1` the value was “inactive”; for `COc1ccccc1C(=O)NCCC(=O)NCC(c1ccc(F)cc1)N1CCOCC1` (stereo not drawn), “inactive”.
As to `O=c1[nH]c(SCc2cccc(Cl)c2)nc2ccccc12`, the Potency entry is “inactive”.
For the molecule `COc1cccc2c1Oc1ncccc1N(C(=O)CCC(=O)NCc1ccc(C)cc1)C2`, the Potency result is “inactive”.
For the molecule `Cc1ccnc(NC(=O)CCNS(=O)(=O)c2ccc(C)c(C)c2)c1`, the Potency result was “inactive”.
`Cc1cccc(C(=O)NC2CCN(CC(=O)N3CCOCC3)CC2)c1`: the Potency entry was “inactive”.
For `CCC(=O)Nc1nc(-c2cc([N+](=O)[O-])cs2)cs1` the value was “inactive”; for `CC(=O)NCCc1cnc[nH]1`, “inactive”.
Next, `Cc1ccc(C(=O)NC(=S)Nc2ccc3[nH]c(=O)[nH]c3c2)c(C)c1`: “inactive”.
